Bead autofluor = counter-screen for toxin protease inhibitors: compound fluorescence. compound autofluorescence counterscreen, microsphere flow cytometry; hits give high values. fluorescence intensity (no concentration beside the values). hit rate 3.1% among 360,000. AID 624483; in the data active = fluorescence intensity above about 16000; inconclusive = no clear call, values can overlap the other calls
BoNT-A LC inh2 = BoNT A light chain protease inhibition; multiplex microsphere protease substrate cleavage, flow cytometry; inhibition, % at 10 µM; hit rate 0.17% among 360,000; note: plate controls were buffer without enzyme for full effect and enzyme alone for no effect
BoNT-F LC inh = BoNT F light chain protease inhibition | Multiplex microsphere protease cleavage assay, flow cytometry | inhibition, % at 10 µM | hit rate 0.22% among 360,000 | AID 588497; in the data active = inhibition above about 35%, passing the limit was not always enough; inconclusive = no clear call, values can overlap the other calls; note: plate controls were buffer without enzyme for full effect and enzyme alone for no effect
Anthrax LF inh2 = anthrax lethal factor protease inhibition; P15917; multiplex microsphere protease cleavage assay, LF; inhibition, % at 10 µM; hit rate 0.12% among 360,000; AID 588501; note: plate controls were buffer without enzyme for full effect and enzyme alone for no effect
Vc quorum ag = induces V. cholerae light production without autoinducers; V. cholerae BH1578 lux reporter, luminescence, 6 h; activation, % at 18.7 µM; hit rate 0.16% among 350,000; in the data active = activation mostly above about 9.7%, no sharp cut-off; inconclusive = no clear call, values can overlap the other calls; inactive = mostly below about 3.7%
* hit, by the source's call; i = inactive; ? = inconclusive. An excerpt weighted towards active compounds, which were near 3.5% of everything screened. Cut-off read from the data, not from the text of the source, unless noted: active = inhibition above about 30%; inconclusive = no clear call, values can overlap the other calls; inactive = below that.

SMILES	Bead autofluor	BoNT-A LC inh2	BoNT-F LC inh	Anthrax LF inh2	Vc quorum ag
CCOc1cc(S(=O)(=O)NCc2ccccc2)ccc1Br	4603	-0.5	-2.6	-2.0	i
COc1ccc(CC(=O)NCCc2ccc(S(N)(=O)=O)cc2)cc1	19944*	?	2.9	0.6	1.4
Cn1c(N2CCCCC2)nc2c1c(=O)[nH]c(=O)n2C	16214*	-0.5	-1.4	-5.0	i
COc1ccc(CCNC(=O)CC2Nc3ccccc3NC2=O)cc1OC (configuration not stated)	24834*	-3.9	-6.2	-3.2	7.1
COc1ccc(N(CC(=O)NCc2ccco2)S(=O)(=O)c2ccccc2)cc1	4356	1.6	6.1	6.9	-0.4
CCOC(=O)c1c(C)[nH]c(C(=O)CN2C(=O)NC(C)(c3ccc4ccccc4c3)C2=O)c1C (configuration not stated)	20042*	-1.6	-2.1	-2.9	i
O=C(NCc1ccco1)c1ccccc1-c1ccccc1	22200*	0.6	2.7	-4.3	-0.3
Cc1cccc(Cn2cnc3c(nnn3Cc3ccc(F)cc3)c2=O)c1	11375	0.9	-6.8	1.1	i
Cc1ccc(CCNC(=O)Cc2ccc(NC3=NC4CS(=O)(=O)CC4S3)cc2)cc1 (configuration not stated)	4258	-0.1	2.3	2.2	-3.1
CC(=O)c1ccc(Nc2nc(C(N)COCc3ccccc3)cs2)cc1 (configuration not stated)	3382	0.8	-1.3	-6.2	-0.7
Cc1ccc(N=C(N)N=C(N)N)c(C)c1	4018	1.8	?	9.0	-0.6
CC(C)Oc1ccc(OCCNC2CCCC2)cc1	20103*	1.7	1.3	0.1	i
CCOc1c(C(=O)CC)cc2c(C)cc(=O)oc2c1C	16306*	0.5	-1.4	-3.9	-3.0
CC(NCC(=O)NC(=O)NC1CCCC1)c1ccc(Cl)cc1Cl (configuration not stated)	5071	1.1	-10.8	-2.7	i
CC(=O)NCCn1ccc2ccccc21	2365	-0.5	-7.6	2.9	-0.4
COc1ccc(-c2nnc(SCC(=O)OC3CCCCC3)o2)cc1OC	19136*	2.6	4.6	-0.8	-3.0
O=c1[nH]c(O)c(C=NC2CCCCC2)c(=O)[nH]1	3857	-11.8	?	37.3*	-0.9
CCCNC1=CC(=O)CC(C)(C)C1	2506	-0.2	-0.1	1.0	3.6
CC(C)C(NC(=O)c1ccc(C(C)(C)C)cc1)C(=O)N1CCC(C(N)=O)CC1 (configuration not stated)	3826	-0.6	2.3	-3.2	-2.5
CCc1ccccc1-n1nnnc1SCC(=O)Nc1ccc(N2CCN(C)CC2)cc1	6084	-4.7	-10.9	-1.9	i
COc1ccccc1N1CCN(C(=O)Cc2cccs2)CC1	22449*	?	-1.2	-1.4	i
O=C(COC(=O)c1ccc(Br)o1)NCC1CCCO1 (configuration not stated)	21346*	2.6	5.3	1.6	i
O=C(NCc1cccnc1)c1ccccn1	22039*	2.3	2.3	0.7	-1.7
COC(=O)c1ccc(OCc2nn[nH]n2)cc1	4137	-1.7	18.0	3.5	0.7
Cc1cc(C(C)(C)C)cc(S(=O)(=O)Nc2cccc(C(=O)O)c2)c1C	20337*	3.8	4.8	-10.4	2.4
SMILES	Bead autofluor	BoNT-A LC inh2	BoNT-F LC inh	Anthrax LF inh2	Vc quorum ag
CNCC(=O)N(CC(C)C)c1c(N)n(CC(C)C)c(=O)[nH]c1=O	3106	0.1	0.0	-3.4	-1.4
COc1ccc(C2CC(=O)CC(=O)C2n2cncn2)cc1 (configuration not stated)	21795*	1.1	2.7	-1.6	i
O=C(CCn1nnc2ccccc21)Nc1nnc(COc2ccccc2F)s1	3701	1.1	8.4	0.3	-2.1
Cc1c(NC(=S)NC(=O)Cc2ccccc2)cccc1C(=O)O	21800*	?	-1.3	-2.7	-1.2
O=c1cccc2n1CC1CNC[C@H]2C1	4186	-0.3	3.3	-15.7	-0.5
CCc1ccc(-c2nc(CN3CCCC(C(=O)NCCc4ccc(OC)c(OC)c4)C3)c(C)o2)cc1 (configuration not stated)	21829*	?	1.6	-5.5	-1.4
